# Source: PubChem BioAssay AID1645882 (National Center for Advancing Translational Sciences (NCATS), 2021)
# Where “and” joins values, the source holds several entries; their conditions need not be identical. Equal values may be shown once. The whole screen tested about 16,000 compounds, of which about 120 (0.75%) were called active. Another 4% or so got no clear call; they are omitted. For the sample, actives were picked, then their nearest neighbours and some compounds at random. Where a structure was tested more than once in an assay, its records may differ in their call. Values without a mark were called inactive. Calls come from the whole dose curve; as a rule, active = well fitted inhibition curve with a large enough effect; inconclusive = small, poorly fitted or top-dose-only effect; inactive = no such curve, though single readings can be large or run the other way.
# Biological target: Rap guanine nucleotide exchange factor 3 (Homo sapiens) (UniProt O95398)
# Sequence (O95398 whole entry, looked up): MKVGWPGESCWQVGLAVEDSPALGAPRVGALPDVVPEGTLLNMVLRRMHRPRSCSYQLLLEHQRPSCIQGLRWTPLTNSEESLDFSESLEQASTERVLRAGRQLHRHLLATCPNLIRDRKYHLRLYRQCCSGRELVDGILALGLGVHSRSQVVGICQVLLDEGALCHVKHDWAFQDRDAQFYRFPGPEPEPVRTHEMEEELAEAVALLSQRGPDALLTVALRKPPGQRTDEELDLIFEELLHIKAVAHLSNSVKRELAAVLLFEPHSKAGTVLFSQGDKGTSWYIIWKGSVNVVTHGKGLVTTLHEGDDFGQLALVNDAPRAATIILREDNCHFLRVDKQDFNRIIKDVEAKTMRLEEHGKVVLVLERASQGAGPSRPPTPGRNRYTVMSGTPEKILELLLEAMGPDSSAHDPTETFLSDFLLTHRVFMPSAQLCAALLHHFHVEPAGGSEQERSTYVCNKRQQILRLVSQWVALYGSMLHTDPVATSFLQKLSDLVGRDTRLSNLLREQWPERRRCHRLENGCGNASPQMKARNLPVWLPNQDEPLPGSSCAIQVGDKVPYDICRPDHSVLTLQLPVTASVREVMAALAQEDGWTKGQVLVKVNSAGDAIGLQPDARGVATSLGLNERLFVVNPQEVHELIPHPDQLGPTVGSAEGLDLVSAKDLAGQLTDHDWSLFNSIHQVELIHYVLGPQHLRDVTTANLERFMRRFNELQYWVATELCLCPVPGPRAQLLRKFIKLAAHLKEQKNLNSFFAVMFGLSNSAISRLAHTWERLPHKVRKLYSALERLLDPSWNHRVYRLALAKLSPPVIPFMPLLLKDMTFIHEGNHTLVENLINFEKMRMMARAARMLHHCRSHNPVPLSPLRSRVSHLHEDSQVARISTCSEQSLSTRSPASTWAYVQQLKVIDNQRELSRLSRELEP
# Experiment: Validation qHTS for antagonist of cAMP-regulated guanine nucleotide exchange factor 3 (EPAC1); note: nearly all actives have a fitted effect of over 75% in size;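 for activity change, negative = inhibition: plate controls were DMSO for no effect and ATA control for full effect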
# Conditions: EPAC1 Rap1B-BODIPY-GDP exchange, fluorescence; series mostly up to 150 µM; activity change, negative = inhibition: at the top concentration
# Method in brief: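 Nucleotide exchange followed as fluorescence loss when BODIPY-GDP leaves Rap1B (480 nm excitation, 540 nm emission), read at 5 min intervals over 30 min. Reaction: 100 nM EPAC1, 250 nM RAP1B-BODIPY-GDP, 50 uM GDP; ATA and DMSO define normalization.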
# Potency is the fitted concentration of half-maximal effect.
SMILES,"activity change, negative = inhibition",Potency
CN(C)C(=O)c1ccc(-c2ccc3ncnc(NC4CC4)c3c2)cc1,-5.36%,
CC(C)c1c(C(=O)NCC(C)(C)N2CCOCC2)cnn1-c1nccc(-c2ccccc2F)n1,5.19%,
Fc1ccc(Nc2ccnc(-c3ccc4c(c3)OCO4)n2)cc1,-16.5%,
c1ccc(Cc2nnc3n2CCN(Cc2cnc(-c4ccccc4)s2)CC3)cc1,20.3%,
COc1ccc2c(c1)c(CC(=O)O)c(C)n2Cc1ccc(Cl)cc1,-6.29% [at 75.8 µM],
O=S(=O)(O)c1cc(N=C=S)ccc1/C=C/c1ccc(N=C=S)cc1S(=O)(=O)O,,35.5 µM (active)
CC1(C)CC2/C(CO)=C/C=C/[C@](C)(O)CC[C@]21O (some centres undefined),8.31%,
COc1cccc(Cn2c(=O)c(-c3ccc(F)c(F)c3)nc3cncnc32)c1,-1.99%,
Cc1ccc2c(c1)CN(CCC(=O)NCc1cc(C)n(C)n1)CC(C)O2 (centres undefined),5.77%,
Cc1c(-c2ccccc2)oc2cc(O)ccc2c1=O,-1.8%,
COc1cccc(Nc2ncc3nc(-c4ccccc4)c(=O)n(Cc4cccs4)c3n2)c1,18.4%,
COc1ccc(-c2nc3cc(C)ccc3cc2CN(C(=O)c2ccc(C)s2)C2CC2)cc1OC,4.33%,
COc1ccc(-c2nc3cnc(Nc4ccccc4)nc3n(Cc3cccs3)c2=O)cc1,-3.69%,
Cc1cccc(CNC(=O)c2cnn(-c3nccc(-c4ccccc4F)n3)c2C)n1,18.3%,
COc1cc(=O)n2c(c1C(=O)N(C)Cc1nonc1C)CCN(Cc1ccsc1)CC2,11.6%,
O=C(Nc1cc(C(=O)Nc2ccc(S(=O)(=O)O)cc2S(=O)(=O)O)cc(C(=O)Nc2ccc(S(=O)(=O)O)cc2S(=O)(=O)O)c1)Nc1cc(C(=O)Nc2ccc(S(=O)(=O)O)cc2S(=O)(=O)O)cc(C(=O)Nc2ccc(S(=O)(=O)O)cc2S(=O)(=O)O)c1,,15.8 µM (active)
CN(C)c1ccc(/C=C2\C(=O)Nc3ccccc32)cc1,-9.59% [at 75.8 µM],
COc1ccc(C(C)=O)cc1,18.3%,
CC(=O)N[C@@H](CSC/C=C(\C)CC/C=C(\C)CC/C=C(\C)CCC=C(C)C)C(=O)O,32.8% [at 15.3 µM],56.2 µM (active)
CCn1nc(C)cc1C(=O)N1CCC2(CC1)c1ccccc1[C@@H](NC(=O)c1cccnc1)[C@@H]2O,13%,
CC(=O)N[C@@H](CSC/C=C(\C)CCC=C(C)C)C(=O)O,,inactive
O=C(NCC1Cc2cccc(-c3cnccn3)c2O1)c1ccc2c(c1)OCCO2 (centres undefined),-2.15%,

SMILES,"activity change, negative = inhibition",Potency
CCCCCCCCCCCCC[N+](C)(C)Cc1ccccc1,0.354%,
N#C/C(=C\c1ccc(O)c(O)c1)C(=O)c1ccc(O)c(O)c1,-6.35% [at 75.8 µM],
C[C@@H]1C(=O)CC2C(C)(C)CCC[C@]2(C)[C@@]1(O)CCc1ccoc1 (some centres undefined),-5.75%,
O=S(=O)(O)c1cc(I)c(O)c2ncccc12,15.7%,
COc1ccc(C(=O)C[n+]2ccccc2Cl)cc1,7.36%,
COc1cc(-c2ccc(N=Nc3ccc4c(S(=O)(=O)O)cc(S(=O)(=O)O)c(N)c4c3O)c(OC)c2)ccc1N=Nc1ccc2c(S(=O)(=O)O)cc(S(=O)(=O)O)c(N)c2c1O,12.3% [at 27.4 µM],31.6 µM (active)
CC(=O)[C@H](CC(C)C)NC(=O)[C@@H](CC(C)C)NC(=O)[C@H](CC(C)C)NC(=O)OCc1ccccc1,-12.2%,
C/C(N[C@@H]1CSCC1O)=C1/C(=O)CC2[C@@H]1C2(C)C (some centres undefined),8.88%,
C=C1c2cccc(O)c2C(O)=C2C(=O)[C@]3(O)C(O)=C(C(N)=O)C(=O)[C@@H](N(C)C)[C@@H]3[C@@H](O)[C@H]12,,31.6 µM (active)
O=c1cc(-c2ccc(O)c(O)c2)oc2cc(OC3OC(CO)C(O)C(O)C3O)cc(O)c12 (centres undefined),,39.8 µM (active)
Oc1cc(O)c2c(c1)O[C@H](c1ccc(O)c(O)c1)[C@H](O)C2,,79.4 µM (active)
Nc1ncnc2c1nc(Cl)n2C1OC(CO)C(O)C1O (centres undefined),19.2%,
Cc1nc(N=Nc2ccc(C(=O)O)cc2)c(COP(=O)(O)O)c(C=O)c1O,-0.558% [at 75.8 µM],
Nc1ncnc2c1nc(Br)n2C1CC(O)C(CO)O1 (centres undefined),22.2%,
c1ccc2c(N3CCCCCC3)nc(CN3CCCCC3c3nccs3)nc2c1 (centres undefined),11.8%,
Cc1c(S(=O)(=O)O)oc2c1C(=O)C(=O)c1c-2ccc2c1CCCC2(C)C,,100 µM (active)
O=c1cc(-c2ccc(O)cc2)oc2cc(O[C@H]3OC(CO)C(O)C(O)C3O)cc(O)c12 (some centres undefined),5.46%,
Cc1cc(C(=O)NCc2nc(-c3ccccc3NC(=O)C3CCCO3)oc2C)nc(C)n1 (centres undefined),3.75%,
O=C(O)c1cc(N=Nc2ccc(O)c(C(=O)O)c2)ccc1O,5.06%,
O=c1c(-c2ccccc2)nc2cncnc2n1Cc1ccccc1,2.28%,
O=C[C@H](O)[C@@H](O)[C@H](O[C@H]1O[C@H](CO)[C@@H](O[C@H]2O[C@H](CO)[C@@H](O)[C@H](O)[C@H]2O)[C@H](O)[C@H]1O)[C@H](O)CO,23%,
COc1ccc(C2Sc3ccccc3N(CCN(C)C)C(=O)[C@@H]2OC(C)=O)cc1 (some centres undefined),,inactive

SMILES,"activity change, negative = inhibition",Potency
COc1cc(O)c(C(=O)c2ccccc2)cc1S(=O)(=O)O,21.5%,
CC(C)c1ccc2c(c1)CC[C@@H]1[C@@](C)(CN)CCC[C@]21C,10.5%,
Nc1ncnc2c1nc(Br)n2[C@H]1O[C@H]2COP(=O)(O)O[C@H]2[C@@H]1O,,2.51 µM (active)
O=C(c1cccc(F)c1)N1CCC2(CCCN(c3ccncc3)C2)CC1,6.3%,
CC(C)C[C@@H](CO)N1CCN(CCc2ccccc2)CCC1=O,0.539%,
O=C(O)/C=C/c1ccc2c(c1)S(=O)(=O)N(C1CCCC1)[C@H]2CC(=O)O,-10.5%,
Cc1ccccc1C1(CC(=O)N2CC3(C)CC2CC(C)(C)C3)CC(=O)N(Cc2cccnc2)C1=O (centres undefined),-2.13%,
CC(=O)/C=C/c1ccc2c(c1)S(=O)(=O)N(C1CCCC1)[C@H]2CC(C)=O,,56.2 µM (active)
Nc1ccc(O)c(C(=O)O)c1,0.11%,
CN(C)c1ccc(/C=C/c2ccnc3c(-c4ccccc4)cccc23)cc1,17.8%,
Cc1nc(NCc2cccc3c2OCO3)sc1-c1ccn(CC2CCCN(C)C2)n1 (centres undefined),11.6%,
CC(C)=CCc1c2c(c(O)c3c(=O)c(O)c(-c4ccccc4)oc13)C=CC(C)(C)O2,13.9%,
Cc1cc(C(C#N)c2ccc(Cl)cc2)c(Cl)cc1NC(=O)c1cc(I)cc(I)c1O (centres undefined),,50.1 µM (active)
CN(C)c1ccc(/C=C/c2ccnc3ccc4ccccc4c23)cc1,,100 µM (active)
CCN(CC)CCOc1ccccc1OC,3.14%,
C[N+](C)(CCCCCC[N+](C)(C)C1c2ccccc2-c2ccccc21)C1c2ccccc2-c2ccccc21,25.9%,
Nc1nc2c(c(=O)[nH]1)N(C=O)C(CNc1ccc(C(=O)NC(CCC(=O)O)C(=O)O)cc1)CN2 (centres undefined),12.1%,
Cc1cc2ccccc2c[n+]1CC(=O)c1ccc(F)cc1,13.1%,
CO[C@@H]1[C@@H](O[C@@H]2O[C@H](C)[C@@H](O[C@H]3C[C@@](C)(O)[C@@H](O)[C@H](C)O3)[C@H](N(C)C)[C@H]2O)[C@@H](CC=O)C[C@@H](C)[C@@H](O[C@@H]2CC[C@H](N(C)C)[C@@H](C)O2)/C=C/C=C/C[C@@H](C)OC(=O)C[C@H]1OC(C)=O,52.5%,
COC(=O)C[C@H]1c2ccccc2S(=O)(=O)N1Cc1ccc(OC)cc1,8.68%,
Cc1ncc2c(c1CNC(=O)c1ccsc1)CCN(C(=O)c1c(F)cccc1Cl)C2,8.26%,
CN(C)c1ccc(/C=C/c2ccnc3c2ccc2ccccc23)cc1,26.6%,

SMILES,"activity change, negative = inhibition",Potency
COc1cc([C@@H]2c3cc4c(cc3C(OC3OC5COC(C)OC5C(O)C3O)C3COC(=O)[C@@H]32)OCO4)cc(OC)c1O (some centres undefined),,inactive
O=S(=O)(NCc1ccccc1)[C@@H]1CC2C=CC1C2 (some centres undefined),0.734%,
S=C=Nc1ccc(N=C=S)cc1,17.2%,
C[C@H](CC[C@@H]1OC1(C)C)C1CC[C@H]2[C@@H]3CC=C4C[C@@H](O)CC[C@]4(C)[C@H]3CC[C@]12C (some centres undefined),14.3%,
COc1ccc(CNc2ncnc3ccc(-c4ccc(N(C)C)cc4)cc23)c(OC)c1,-8.56%,
COc1ccc(C2OC3C(CO)OC(n4cnc5c(=O)[nH]c(N)nc54)C3O2)cc1 (centres undefined),9.03%,
COc1ccc(-c2coc3cc(O)cc(O)c3c2=O)cc1,,inactive
Cc1cnc(-n2ncc(C(=O)NCC3COCCO3)c2C2CC2)nc1-c1cccs1 (centres undefined),9.72%,
CN1[C@@H]2CCC[C@@H]1CC(NC(=O)c1nn(C)c3ccccc13)C2 (some centres undefined),27.2%,
COCCn1c(=O)c(-c2cc(F)cc(F)c2)nc2cnc(Oc3ccc(OC)cc3)nc21,7.13%,
O=C(Nc1ccc(C(=O)Nc2ccc(C(=O)Nc3ccc(S(=O)(=O)O)c4cc(S(=O)(=O)O)cc(S(=O)(=O)O)c34)cc2)cc1)Nc1ccc(C(=O)Nc2ccc(C(=O)Nc3ccc(S(=O)(=O)O)c4cc(S(=O)(=O)O)cc(S(=O)(=O)O)c34)cc2)cc1,,39.8 µM (active) and 8.91 µM (active)
CC(=O)N[C@@H](Cc1c[nH]c2ccccc12)C(=O)O,5.4%,
C1=C(c2ccc3c(c2)CN(Cc2cccn2-c2ncccn2)CCO3)Cc2ccccc21,0.475%,
CCCCCCCCCCCCN1[C@@H](CC(=O)O)c2cc(C(F)(F)F)ccc2S1(=O)=O,,89.1 µM (active)
COc1ccc(OC)c(-c2ccnc(-n3ncc(C(=O)N(C)CCc4ccccn4)c3C)n2)c1,18.1%,
Cc1cc2c(C(C)C)c(O)c(O)c(C=O)c2c(O)c1-c1c(C)cc2c(C(C)C)c(O)c(O)c(C=O)c2c1O,,50.1 µM (active) and 39.8 µM (active) and 79.4 µM (active)
CN(C)/N=N/c1nc[nH]c1C(N)=O,,inactive
CCOC(=O)/C=C/c1ccc2c(c1)S(=O)(=O)N(C1CCCC1)[C@H]2CC(=O)OCC,-27.3%,
FC(F)(F)c1ccccc1-c1cncnc1NCCc1cnc[nH]1,3.78%,
COC(=O)c1ccc(-c2cccc3c2OC(CNC(=O)c2ccc4c(c2)OCCO4)C3)nc1 (centres undefined),7.71%,
O=c1c(-c2ccccc2)coc2cc(O)cc(O)c12,,79.4 µM (active)
